UCHL1 inh: blocks human UCHL1 ubiquitin-rhodamine cleavage; P09936; purified UCHL1, Ub-rhodamine cleavage fluorescence; AID 1645859; actives 0.2% (n = 47,000); inhibition, % at 20 µM
USP7 inh: blocks human USP7 ubiquitin-rhodamine cleavage | Q93009 | purified USP7, Ub-rhodamine cleavage fluorescence | inhibition, % at 20 µM | actives 0.3% (n = 47,000)
OTUD3 inh: blocks human OTUD3 ubiquitin-rhodamine cleavage | Q5T2D3 | purified OTUD3, Ub-rhodamine fluorescence, 2 h | inhibition, % at 25 µM | actives 0.7% (n = 47,000)
USP10 block: blocks human USP10 ubiquitin-rhodamine cleavage; Q14694; purified USP10, Ub-rhodamine fluorescence, 60 min; inhibition, % at 20 µM; actives 1.1% (n = 47,000); AID 1645856
Target sequence (Q14694 whole entry, looked up): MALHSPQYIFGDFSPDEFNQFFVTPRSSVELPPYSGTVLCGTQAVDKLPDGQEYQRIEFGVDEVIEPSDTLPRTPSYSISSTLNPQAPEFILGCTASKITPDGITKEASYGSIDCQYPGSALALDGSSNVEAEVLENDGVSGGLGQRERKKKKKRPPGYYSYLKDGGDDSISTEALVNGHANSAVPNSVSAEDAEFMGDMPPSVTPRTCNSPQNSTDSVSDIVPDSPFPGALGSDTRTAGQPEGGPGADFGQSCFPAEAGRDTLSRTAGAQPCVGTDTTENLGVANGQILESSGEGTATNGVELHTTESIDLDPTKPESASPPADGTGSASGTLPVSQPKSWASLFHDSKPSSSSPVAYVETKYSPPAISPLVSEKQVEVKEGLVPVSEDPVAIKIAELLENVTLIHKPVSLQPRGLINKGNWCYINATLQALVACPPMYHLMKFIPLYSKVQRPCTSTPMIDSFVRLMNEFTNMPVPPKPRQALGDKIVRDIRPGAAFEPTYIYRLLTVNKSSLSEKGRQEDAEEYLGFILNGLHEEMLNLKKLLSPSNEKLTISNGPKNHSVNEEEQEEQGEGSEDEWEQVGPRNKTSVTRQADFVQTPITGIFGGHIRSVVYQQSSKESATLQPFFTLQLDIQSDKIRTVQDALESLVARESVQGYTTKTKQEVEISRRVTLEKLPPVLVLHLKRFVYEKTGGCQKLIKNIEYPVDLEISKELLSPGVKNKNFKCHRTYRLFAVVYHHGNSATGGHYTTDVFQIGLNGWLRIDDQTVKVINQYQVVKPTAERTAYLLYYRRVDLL
USP8 block: blocks human USP8 ubiquitin-rhodamine cleavage; P40818; purified USP8, Ub-rhodamine cleavage fluorescence, 30 min; inhibition, % at 20 µM; actives 4.2% (n = 47,000); AID 1645853
Starred values were filed as active, the others as inactive; . = not tested or not shown. Sampled rows, rich in hits. Any-hit rate of the full collection: about 5%. Cut-off read from the data, not from the text of the source: active = inhibition above about 30%; inactive = the rest.

SMILES	UCHL1 inh	USP7 inh	OTUD3 inh	USP10 block	USP8 block
CCN1C(=O)Cc2cc(NS(=O)(=O)c3cc(C)ccc3C)ccc21	3.2	10.4	-1.2	0.0	40.2*
O=C(CCCCn1c(=O)c2ccccc2n(CC(=O)Nc2ccc(F)c(Cl)c2)c1=O)NCc1ccco1	7.5	0.0	25.9	12.0	59.4*
Clc1ccc(CCNc2nc3ccc(Cl)cc3n3cnnc23)cc1	-7.6	-6.0	-24.1	-9.5	-7.0
COc1ccc(NS(=O)(=O)c2cccc(NC(=O)CC(=O)c3ccc([N+](=O)[O-])cc3)c2)cc1	4.1	14.8	0.3	46.0*	11.6
COC(=O)c1ccc2c(=O)n(CCCCCC(=O)NCCc3ccccc3Cl)c(=O)[nH]c2c1	0.0	14.5	-2.2	52.7*	42.6*
O=C1Nc2cc(C(=O)N3CCCC3)ccc2NC1CS(=O)(=O)Cc1ccc(F)cc1Cl (stereo not drawn)	-3.6	-16.4	-42.7	-4.2	34.9*
CC(NC(=O)c1ccccc1)c1nc2ccccc2n1CC(=O)NC1CCCCC1 (stereo not drawn)	2.2	3.0	9.4	4.0	65.2*
Cn1ncc2c(NCc3ccccc3)nc(NCCO)nc21	0.3	0.5	0.1	2.0	-1.1
O=C(CN1CCCCC1)N1CCC(c2cc(=O)n3c(n2)CCCCC3)C1 (stereo not drawn)	-6.5	-6.1	-6.5	-5.3	-23.8
CC(C)N1CCC2(CC1)Nc1ccccc1C(=O)N2Cc1ccccc1	-2.9	-2.4	4.1	-7.7	16.8
CCc1ccccc1NC(=O)c1cnc2sc(C)cn2c1=O	0.0	4.5	10.3	1.5	-11.4
COc1ccc(Cn2nnc(-c3cccc(Cl)c3)n2)cc1F	5.5	-1.4	1.3	7.3	3.7
COc1ccc(NS(=O)(=O)c2cc(NC(=O)CCc3nc4ccccc4s3)ccc2C)cc1	1.8	-2.2	4.6	18.4	22.1
CC(NC(=O)c1ccccc1)c1nc2ccccc2n1CC(=O)Nc1ccc(C#N)cc1 (stereo not drawn)	2.9	18.3	-0.1	41.4*	78.0*
N#Cc1cccc(NC(=O)Nc2cccn(Cc3ccc(F)cc3)c2=O)c1	7.5	-1.4	3.5	19.7	90.8*
Cc1c(F)cccc1NC(=O)C1CCCN(c2nnc3ccccn23)C1 (stereo not drawn)	3.5	-4.8	0.2	0.2	16.8
SC(COCc1ccccc1)CN1CCN(c2ccccc2)CC1 (stereo not drawn)	1.9	7.3	33.2*	3.1	-46.2
O=C1CC(c2ccccc2F)c2c(nc(-c3ccccc3)[nH]c2=O)N1 (stereo not drawn)	4.7	7.5	0.0	0.8	-4.7
O=C(Cn1c(CNC(=O)c2ccccc2)nc2ccccc21)Nc1ccc(F)cc1	0.7	18.2	22.7	43.8*	71.8*
CCOc1ccccc1NC(=O)Cn1c(=O)n(CCC(=O)NCc2ccc3c(c2)OCO3)c(=O)c2sccc21	7.3	29.2	-0.4	68.8*	53.6*
CCCn1c(=O)c2sccc2n2c(CCC(=O)N3CCc4ccccc4C3)nnc12	2.2	2.9	7.3	1.7	87.4*
CC(=O)Nc1cc(-c2cccc(CO)c2)cn2c(-c3ccc(S(C)(=O)=O)cc3)cnc12	-3.7	-5.3	-14.8	-4.0	-22.4
Cc1ccccc1NC(=O)C1CCCN(c2nnc3ccccn23)C1 (stereo not drawn)	1.0	1.7	4.6	-0.3	-5.2
O=C(Cc1coc2cc3c(cc12)CCC3)NC(Cc1ccccc1)c1nc2ccccc2[nH]1 (stereo not drawn)	2.1	-4.2	-1.2	0.0	65.6*
O=C(c1cc(-c2cccnc2)n[nH]1)N1CCCC(c2ccnc(=O)[nH]2)C1 (stereo not drawn)	-38.4	-37.2	-41.6	-2.8	-58.0
SMILES	UCHL1 inh	USP7 inh	OTUD3 inh	USP10 block	USP8 block
COc1ccc(OC)c(NC(=O)CNC(=O)c2cc3c(OC)cccc3[nH]2)c1	-1.2	9.5	22.9	2.4	30.2*
COC(=O)c1ccc2c(=O)n(CCCCCC(=O)NCCc3ccc(S(N)(=O)=O)cc3)c(=O)[nH]c2c1	5.8	20.4	20.9	37.4*	82.1*
COc1ccccc1-c1cc(NC(C)=O)c2ncc(-c3ccc(S(C)(=O)=O)cc3)n2c1	0.3	1.1	-16.0	-4.4	68.8*
CC(C)CC(NC(=O)c1ccccn1)c1nc2ccccc2[nH]1 (stereo not drawn)	-9.7	-9.0	-19.8	-9.3	-13.3
O=C(CCc1nnc2n(Cc3ccccc3Cl)c(=O)c3ccccc3n12)NCc1ccccc1	0.0	7.3	11.4	14.7	47.5*
O=C(CCn1c(=O)c2ccccc2n(Cc2cccc([N+](=O)[O-])c2)c1=O)NCc1ccc2c(c1)OCO2	4.0	7.3	11.2	2.9	21.9
Cc1csc2nc3n(c(=O)c12)CCN(Cc1cnc[nH]1)CC3	-1.0	-0.1	0.1	0.6	-9.1
Cc1ccc(C2/C(=C(\O)c3ccc(F)cc3)C(=O)C(=O)N2c2nc3ccc(F)cc3s2)cc1 (stereo not drawn)	-0.7	1.7	-4.4	28.5	-12.5
COC(=O)c1ccccc1NC(=O)C1CCCN(c2nnc(-n3cccc3)s2)C1 (stereo not drawn)	7.6	10.3	27.7	15.0	40.3*
COc1ccc(NS(=O)(=O)c2cc(NC(=O)CC(=O)c3ccc([N+](=O)[O-])cc3)ccc2Cl)cc1	-1.0	7.2	-4.4	58.0*	57.8*
Cc1ccc(-c2nc(-c3ccccc3)c(S(=O)(=O)CC(=O)Nc3ccc(C)c(C)c3)[nH]2)cc1	7.6	13.1	32.4*	23.3	16.1
Fc1cccc(-c2nnc3sc(-c4ccco4)nn23)c1	0.0	6.5	-7.7	0.3	43.2*
COc1ccccc1NC(C)C(=O)N1CC(=O)Nc2ccccc21 (stereo not drawn)	2.0	5.2	0.4	-1.2	0.0
COc1cccc(NC(=O)c2c(O)c3ccccc3n(CC(C)C)c2=O)c1	-1.0	2.2	-11.2	3.0	85.4*
COc1ccc(CC(C#N)(C(=O)NC2CCCCC2)c2nc3ccccc3[nH]2)cc1 (stereo not drawn)	-2.4	-11.7	-9.8	-5.3	69.7*
Cc1ccc2cc3c(nc2c1)OC(=O)N(Cc1ccc(C)o1)C3	-4.2	0.3	3.6	13.3	50.1*
O=C(N[C@@H]1C[C@@H](Oc2ccccc2)[C@H](O)[C@H]1N1CCCCC1)C1CCOCC1	0.0	1.6	9.5	1.4	7.7
COc1ccc(NC(=O)Cc2cc(OC)c(OC)c(OC)c2)cc1S(=O)(=O)Nc1ccc(Br)cc1	6.0	2.0	0.2	2.6	-10.0
Cc1nc2nc(CNc3ccccc3)nn2c(C)c1Cl	-0.9	0.1	8.9	0.2	21.6
CC(Oc1ccccc1)c1nc2ccccc2n1CC(=O)N1CCc2ccccc21 (stereo not drawn)	1.6	-0.7	6.0	1.6	10.0
O=C(CCCn1c(=O)c2cc(Cl)ccc2n(CC(=O)Nc2cccc(F)c2)c1=O)NCc1ccco1	-2.9	-2.7	-3.5	28.4	30.3*
O=C(Cn1cnc(S(=O)(=O)N2CCCC2)c1)NCc1ccccc1Cl	-0.7	-1.3	-1.2	2.8	0.1
Cn1c(=O)c(C(=O)Nc2cccc(F)c2)c(O)c2ccccc21	0.2	0.0	-7.1	0.1	-0.4
CCn1c(=O)c(C(=O)NCc2cccnc2)c(O)c2ccccc21	1.7	.	1.7	0.9	3.0
N#Cc1cccc(NC(=O)N2CCC(c3nc4c(nnn4Cc4ccc(F)cc4)c(=O)[nH]3)CC2)c1	1.3	-6.5	9.1	9.2	0.1
